aSyn 5UTR inh: MLPCN primary screen, SNCA 5' untranslated region. alpha-synuclein 5'UTR reporter, inhibitor activity. inhibition, % (tested at 7.5 µM). actives 0.82% (n = 300,000). AID 1813; in the data active = inhibition above about 60%; inconclusive = no clear call, values can overlap the other calls;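 also: H4 neuroglioblastoma cells stably carrying SNCA 5'UTR luciferase fusion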
Bfl-1 A1 inh: inhibitors of the anti-apoptotic protein A1, read as caspase activation; caspase activation, % (concentration not given with the values); actives 0.066% (n = 330,000); MEF A1-2A-BIM cells, Caspase-Glo 3/7 luminescence, 3 h; percent of clofoctol response, vehicle zero;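 active = over half of replicate activation scores above 10%, or exactly half above 10 with the replicate mean above 10; inconclusive = replicate mean below 10 yet half the replicates above 10; inactive = over half of replicates below 10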
Beta apoptosis: blocks beta cell apoptosis. INS-1E cytokine-induced death, ATP luminescence, 48 h; percent of positive-control rescue, neutral wells zero. protection from apoptosis, % (no concentration beside the values). actives 0.8% (n = 300,000);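 active = Every replicate reaches about 75%, or at least half do and their mean reaches it too, limit read from the data; inconclusive = At least half of replicates reach the limit but their mean does not; inactive = Under half of replicates reach the limit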;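 also: higher means more ATP so stronger rescue from cytokine killing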
Mdm2 MdmX PPI: inhibitors of human Mdm2/MdmX interaction. O15151+Q00987. SaOS-2 split-luciferase Mdm2/MdmX complementation, luminescence. inhibition, % at 8 µM. actives 3% (n = 330,000). AID 485346;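 active = inhibition of at least 50% at 8 µM in the primary screen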
Target sequence (O15151 whole entry, looked up): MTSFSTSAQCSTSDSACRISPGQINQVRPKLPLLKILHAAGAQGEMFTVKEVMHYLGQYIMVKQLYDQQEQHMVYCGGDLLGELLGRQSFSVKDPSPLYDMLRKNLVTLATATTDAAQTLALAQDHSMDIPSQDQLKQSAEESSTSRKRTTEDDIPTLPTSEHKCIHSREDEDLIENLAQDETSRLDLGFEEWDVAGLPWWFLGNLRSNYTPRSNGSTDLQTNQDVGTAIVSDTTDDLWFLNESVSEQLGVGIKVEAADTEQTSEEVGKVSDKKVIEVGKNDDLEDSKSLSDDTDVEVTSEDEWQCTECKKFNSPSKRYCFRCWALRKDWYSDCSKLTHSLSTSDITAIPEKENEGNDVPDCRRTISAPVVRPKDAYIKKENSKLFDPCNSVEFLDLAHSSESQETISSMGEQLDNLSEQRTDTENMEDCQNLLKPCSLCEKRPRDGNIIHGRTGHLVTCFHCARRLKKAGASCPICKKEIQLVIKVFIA
Target sequence (Q00987 whole entry, looked up): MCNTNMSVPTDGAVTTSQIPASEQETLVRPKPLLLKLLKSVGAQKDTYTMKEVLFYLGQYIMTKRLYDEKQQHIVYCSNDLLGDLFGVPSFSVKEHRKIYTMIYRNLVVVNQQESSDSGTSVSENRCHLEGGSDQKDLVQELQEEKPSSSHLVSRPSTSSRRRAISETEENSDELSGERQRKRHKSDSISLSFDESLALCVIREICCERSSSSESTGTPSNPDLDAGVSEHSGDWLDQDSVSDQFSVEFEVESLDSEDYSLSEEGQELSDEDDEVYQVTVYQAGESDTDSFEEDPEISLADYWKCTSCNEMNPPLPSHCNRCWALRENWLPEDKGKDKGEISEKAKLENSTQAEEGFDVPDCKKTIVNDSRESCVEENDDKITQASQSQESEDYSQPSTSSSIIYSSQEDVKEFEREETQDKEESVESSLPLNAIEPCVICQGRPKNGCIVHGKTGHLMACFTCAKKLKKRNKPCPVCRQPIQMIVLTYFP
CSC inhib: cancer stem cell inhibition. cancer stem cell-like cells viability, luminescence. inhibition, % at 7.5 µM. AID 2717. actives 1.1% (n = 300,000); in the data active = inhibition above about 75%; inconclusive = no clear call, values can overlap the other calls; tested in HMLE shEcad cells
Mdm2 MdmX conf: confirmation of human Mdm2/MdmX interaction inhibitors; actives 55% (n = 10,000); inhibition, % at 8 µM; shares compounds with Mdm2 MdmX PPI; Mdm2-MdmX binding, luminescent assay; in the data active = inhibition above about 40%
Full FLuc ctr: full-length luciferase inhibition in Mdm2/MdmX counter-screen. actives 77% (n = 6,200). AID 504607. SaOS-2 full-length luciferase counterscreen, luminescence. inhibition, % at 8 µM. shares compounds with Mdm2 MdmX PPI;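 active = mean inhibition at 8 µM reaching about 37%, which flags the compound as non-specific, limit read from the data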;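 also: p53-null SaOS-2 cells with luciferase driven by a doxycycline-inducible promoter; compound on cells about two nights before reading with doxycycline added after day one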
Of the large screens only hits and unclear results are named; the others gave an inactive call (follow-up assays come after a bar, where shown). This is a sample that favours compounds with a hit; in the whole collection about 4.1% have one here.

CC(NC(=S)Nc1ccc(OC(F)F)c(Cl)c1)C(C)(C)C (centres undefined)	Mdm2 MdmX PPI 58 | Mdm2 MdmX conf inactive
CN(C)CCNC(=O)COc1ccc(C23CC4CC(CC(C4)C2)C3)cc1	Mdm2 MdmX PPI 65.5, CSC inhib 82.1 | Mdm2 MdmX conf inactive
CCOC(=O)c1c(-c2ccccc2)oc2ccc(O)c(CN3CCCC3)c12	none (no result: Beta apoptosis)
CCCCN(C)CC(O)Cn1cc(/C=C/C(=O)c2ccc(C)cc2)c2ccccc21 (centres undefined)	Mdm2 MdmX PPI 74, CSC inhib 82 | Mdm2 MdmX conf inactive
Cc1ccc2[nH]cc(C(=O)CCl)c2c1	Mdm2 MdmX PPI 82.4 | Mdm2 MdmX conf 67.5 | Full FLuc ctr 57.6
COC(=O)Nc1sccc1C(=O)Nc1sccc1C(=O)OC	Mdm2 MdmX PPI 60.9 | Mdm2 MdmX conf inactive
CCN(C[C@H]1N[C@@](C)(C(=O)OC)[C@H]2C(=O)N(C)C(=O)[C@@H]12)C(=O)C1CCCCC1	none (no result: aSyn 5UTR inh, Bfl-1 A1 inh, Beta apoptosis, CSC inhib)
CCN1CCN(Cc2ccc(NC(=O)c3cc(NC(=O)c4cnn(-c5ccccc5)c4N)cc(OC)c3)cc2C(F)(F)F)CC1	Beta apoptosis 109, Mdm2 MdmX PPI 53, CSC inhib 131 | Mdm2 MdmX conf inactive
CN(CC(=O)Nc1ccc(Cl)cc1)C(=O)CCc1nc2sc3c(c2c(=O)[nH]1)CCCC3	Mdm2 MdmX PPI 86 | Mdm2 MdmX conf 50 | Full FLuc ctr 96
O=C(Nc1nc(-c2ccccc2)cs1)c1ccc(N2CCOCC2)c([N+](=O)[O-])c1	Mdm2 MdmX PPI 54.5 | Mdm2 MdmX conf 52.0 | Full FLuc ctr 56.1
CCCNC(=O)c1onc(CSc2ccc(Cl)cc2)c1C(=O)NC(C)C	none
CCCCOc1ccccc1/C=N/NC(=O)CC#N	none
CC1CCN(CC(=O)n2c3c(c4ccccc42)CCCC3)CC1	none (no result: Beta apoptosis, CSC inhib)
c1ccc(C[C@H]2CN=C(Nc3ccccc3)N2CCC2CCCC2)cc1	none (no result: aSyn 5UTR inh)
CCn1cc(/C=C2\SC(=O)N(CC(=O)Nc3ccc4c(c3)OCO4)C2=O)c2ccccc21	Mdm2 MdmX PPI 67.9 (no result: aSyn 5UTR inh) | Mdm2 MdmX conf 46.9 | Full FLuc ctr 90.7
O=C(CN1C(=O)NC2(CCCC2)C1=O)OCc1c(F)cccc1Cl	none
COc1cc2c3nnc(-c4ccc(F)cc4)c-3cn(Cc3ccc(F)cc3)c2cc1OC	Mdm2 MdmX PPI 100 | Mdm2 MdmX conf inactive
CCOC(=O)c1c(-c2ccc(C)o2)csc1NC(=O)COC(=O)c1ccc(NC(N)=O)cc1	Mdm2 MdmX PPI 69 | Mdm2 MdmX conf inactive
Cc1ccc(C)c(NS(=O)(=O)c2cc(C(=O)NCc3ccccn3)ccc2C)c1	none
Cc1ccc(-c2csc(=Nc3cccnc3)n2CCCn2ccnc2)cc1C	Mdm2 MdmX PPI 71 | Mdm2 MdmX conf 75 | Full FLuc ctr inactive
CCN(CC)C(=O)c1[nH]cnc1C(=O)NCc1ccccc1	none (no result: aSyn 5UTR inh)
c1ccc(N/N=C(\Cc2nc3ccccc3[nH]2)c2ccccc2)cc1	none
O=C1[C@H](Oc2ccccc2)[C@@H](c2ccccc2)N1c1ccncc1	Mdm2 MdmX PPI 50 (no result: aSyn 5UTR inh, Bfl-1 A1 inh, Beta apoptosis, CSC inhib) | Mdm2 MdmX conf inactive
CCCN(CCC)CCNC(=O)C1CCN(Cc2nc(-c3ccc(Cl)cc3)oc2C)CC1	Mdm2 MdmX PPI 87.8 | Mdm2 MdmX conf 79.3 | Full FLuc ctr inactive
COc1cc2nc(SCc3c(C)noc3C)n(CCC3=CCCCC3)c(=O)c2cc1OC	Mdm2 MdmX PPI 87 (no result: Beta apoptosis) | Mdm2 MdmX conf 52 | Full FLuc ctr 50
COC(=O)C1=C(N)Oc2cc(N(C)C)ccc2C1c1ccccc1OC (centres undefined)	aSyn 5UTR inh 82.8, Mdm2 MdmX PPI 60.8 (no result: Beta apoptosis) | Mdm2 MdmX conf 40.2 | Full FLuc ctr 42.5
N#CC1=C(N)N2C(=C(C#N)C1c1ccccc1)Sc1ccccc12 (centres undefined)	none
CCC(C)[C@H]1CN=C(N)N1CCc1cc(C(F)(F)F)cc(C(F)(F)F)c1 (some centres undefined)	Mdm2 MdmX PPI 60 | Mdm2 MdmX conf inactive
Cc1ccc(S(=O)(=O)CCC(=O)OCC(=O)NC(C)c2ccccc2)cc1 (centres undefined)	none (no result: aSyn 5UTR inh, CSC inhib)
Cc1ccc(S(=O)(=O)N2CCOCC2)cc1NC(=O)COC(=O)Cn1c(C)csc1=O	none
CC1=Nc2ccccc2/C1=C/c1nc(-c2ccc(C)s2)oc1O	none
Cc1ccc(N(CC(=O)NC2CC2)S(=O)(=O)c2ccccc2)c(C)c1	none
Cc1ccc(S(=O)(=O)c2cc3c(=O)n4cccc(C)c4nc3n(Cc3ccncc3)c2=N)cc1	Mdm2 MdmX PPI 52.6 | Mdm2 MdmX conf inactive
CC(O)[C@H]1CN=C(N)N1CCc1cc(C(F)(F)F)cc(C(F)(F)F)c1 (some centres undefined)	none
O=C(NC(Nc1nc2ccc([N+](=O)[O-])cc2s1)(C(F)(F)F)C(F)(F)F)c1cccnc1	aSyn 5UTR inh inconclusive, Beta apoptosis 119.3, Mdm2 MdmX PPI 100.2 | Mdm2 MdmX conf 94.2 | Full FLuc ctr inactive
CC1CCc2nc(N)c(C#N)c(-c3ccncc3)c2C1 (centres undefined)	none
C[C@H](CO)N1C[C@H](C)[C@@H](CN(C)S(=O)(=O)c2cn(C)cn2)Oc2ccc(NC(=O)Cn3cnnn3)cc2C1=O	none (no result: aSyn 5UTR inh)
CCCCCCC(=O)N1C/C=C\C(c2ccc(OC)cc2)N(Cc2ccc(F)cc2)C(=O)[C@H]1Cc1ccccc1 (some centres undefined)	Beta apoptosis 99.5, Mdm2 MdmX PPI 71.5 | Mdm2 MdmX conf inactive | Full FLuc ctr 62.1
COc1ccc(CN2CCN(C(c3ccc(F)cc3)c3ccc(F)cc3)CC2)c(OC)c1OC	Mdm2 MdmX PPI 81 (no result: Beta apoptosis) | Mdm2 MdmX conf 45 | Full FLuc ctr 69
Cc1ccc2c(c1)c1c3n2CCN(C(=O)CCl)C3CCC1 (centres undefined)	Mdm2 MdmX PPI 51 | Mdm2 MdmX conf inactive | Full FLuc ctr 92
Cc1cc(Br)cc2c1N(C)C(=O)C2(c1ccc(O)cc1)c1ccc(O)cc1	none
COc1cc2c3nnc(-c4ccc(F)cc4)c-3cn(Cc3ccccc3)c2cc1OC	Mdm2 MdmX PPI 100 | Mdm2 MdmX conf 94 | Full FLuc ctr 57
COc1cc(OC)cc(C(=O)N2CCN(S(=O)(=O)c3ccc(Cl)s3)CC2)c1	Bfl-1 A1 inh inconclusive (no result: aSyn 5UTR inh, CSC inhib)
O=[N+]([O-])c1ccc2c(c1)C(O)n1nc(-c3ccc(Cl)cc3Cl)nc1S2 (centres undefined)	none | Mdm2 MdmX conf 54 | Full FLuc ctr 102
Cc1ccc(-c2nc3c(c(=O)[nH]c(=O)n3Cc3ccccc3)n2C)s1	Mdm2 MdmX PPI 62 | Mdm2 MdmX conf inactive
Fc1ccc(-c2csc(N3CCSCC3)n2)cc1	none
CCCCn1c(CCc2ccccc2)nc2cc3[nH]c(=O)c(C(C)C)nc3cc21	Mdm2 MdmX PPI 51 | Mdm2 MdmX conf inactive
O=C(NCCOc1ccccc1)C1Nc2ccc(C(F)(F)F)cc2C2c3ccccc3CC12 (centres undefined)	none
COc1ccc(-c2nc3ncccc3o2)cc1NC(=O)c1ccco1	none (no result: CSC inhib)
COc1cccc(/C=C2\SC(=S)N(CCCC(=O)Nc3cc(C)on3)C2=O)c1	Mdm2 MdmX PPI 52 | Mdm2 MdmX conf 58 | Full FLuc ctr 70
Cc1cc(C)c(C#N)c(SCC(=O)c2ccc(Cl)cc2Cl)n1	Mdm2 MdmX PPI 74 | Mdm2 MdmX conf 73 | Full FLuc ctr 70
